From PubChem BioAssay AID1159580 (chemical genetic matrix, 2015)
Out of some 5,500 compounds screened, about 2,000 (36%) were called active. Another 18% or so got no clear call; they are omitted. Rule as the data show it: active = normalized growth mostly below about 0.91 (no sharp cut-off); inconclusive = no clear call, values can overlap the other calls; inactive = mostly above about 0.92. Some of the results follow.

Assay: chemical genetic growth profiling, strain panel (AID 1159580);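 also: tested at 20 µM; growth read once vehicle control cultures reached saturation at 30 °C; 1 = growth at the plate median or of vehicle wells; lower values mean less growth of the strain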
Conditions: S. cerevisiae deletion strains, growth OD

Measured: normalized growth

CCn1nc(C)cc1-c1nnc(Sc2ncc([N+](=O)[O-])s2)n1C
inactive: locus YAR019C, strain CDC15, active compounds read low 0.964 | locus YBL105C, strain PKC1, active compounds read low 0.968 | locus YBR135W, strain CKS1, active compounds read low 0.967 | locus YBR136W, strain MEC1, active compounds read low 0.962 | locus YBR160W, strain CDC28, active compounds read low 0.956 | locus YDL017W, strain CDC7, active compounds read low 0.974 | locus YDL028C, strain MPS1, active compounds read low 0.961 | locus YDL101C, strain DUN1, active compounds read low 0.983 | locus YDL108W, strain KIN28, active compounds read low 0.945 | locus YDL132W, strain cdc53, active compounds read low 0.966 | locus YDL214C, strain PRR2, active compounds read low 0.981 | locus YDR052C, strain DBF4, active compounds read low 0.988 | locus YDR054C, strain cdc34, active compounds read low 0.975 | locus YDR226W, strain ADK1, active compounds read low 0.959 | locus YDR477W, strain SNF1, active compounds read low 0.95 | locus YER123W, strain YCK3, active compounds read low 0.93 | locus YER133W, strain GLC7, active compounds read low 0.995 | locus YFL009W, strain cdc4, active compounds read low 0.958 | locus YFL029C, strain CAK1, active compounds read low 0.954 | locus YFR003C, strain YPI1, active compounds read low 0.971 | locus YFR019W, strain FAB1, active compounds read low 0.974 | locus YFR028C, strain CDC14, active compounds read low 0.968 | locus YGR040W, strain KSS1, active compounds read low 0.954 | locus YGR052W, strain FMP48, active compounds read low 1.02 | locus YGR092W, strain DBF2, active compounds read low 0.92 | locus YHR030C, strain SLT2, active compounds read low 1.03 | locus YHR079C, strain IRE1, active compounds read low 0.963 | locus YHR082C, strain KSP1, active compounds read low 1.01 | locus YHR205W, strain SCH9, active compounds read low 0.956 | locus YIL147C, strain SLN1, active compounds read low 0.967 | locus YJL095W, strain BCK1, active compounds read low 0.933 | locus YJL128C, strain PBS2, active compounds read low 0.94 | locus YJL157C, strain FAR1, active compounds read low 0.957 | locus YJR016C, strain ILV3, active compounds read low 0.967 | locus YJR066W, strain TOR1 (second series), active compounds read low 0.971 | locus YJR066W, strain TOR1, active compounds read low 0.921 | locus YKL048C, strain ELM1, active compounds read low 0.99 | locus YKL067W, strain YNK1, active compounds read low 1 | locus YKL101W, strain HSL1, active compounds read low 0.985 | locus YKL193C, strain SDS22, active compounds read low 0.962 | locus YKL203C, strain TOR2, active compounds read low 1.07 | locus YLR113W, strain HOG1, active compounds read low 0.971 | locus YLR133W, strain CKI1, active compounds read low 0.958 | locus YLR403W, strain SFP1, active compounds read low 0.959 | locus YML070W, strain DAK1, active compounds read low 0.959 | locus YMR001C, strain CDC5, active compounds read low 0.961 | locus YMR205C, strain PFK2 (second series), active compounds read low 0.996 | locus YMR277W, strain FCP1, active compounds read low 0.95 | locus YNL006W, strain LST8, active compounds read low 0.967 | locus YNL020C, strain ARK1, active compounds read low 0.968 | locus YNL161W, strain CBK1, active compounds read low 0.975 | locus YNL183C, strain NPR1, active compounds read low 1.04 | locus YNL207W, strain RIO2, active compounds read low 0.985 | locus YNL222W, strain SSU72, active compounds read low 0.951 | locus YNL307C, strain MCK1 (second series), active compounds read low 0.945 | locus YOL078W, strain AVO1, active compounds read low 0.965 | locus YOL136C, strain PFK27, active compounds read low 0.955 | locus YOR061W, strain CKA2, active compounds read low 0.98 | locus YOR119C, strain RIO1, active compounds read low 1.05 | locus YOR231W, strain MKK1, active compounds read low 0.927 | locus YOR329C, strain SCD5, active compounds read low 0.975 | locus YPL031C, strain PHO85, active compounds read low 0.968 | locus YPL153C, strain RAD53, active compounds read low 0.96 | locus YPL204W, strain HRR25, active compounds read low 0.965 | locus YPL209C, strain IPL1, active compounds read low 0.974 | locus YPL256C, strain CLN2, active compounds read low 0.984 | locus YPR025C, strain CCL1, active compounds read low 0.965 | locus YPR106W, strain ISR1, active compounds read low 0.96 | locus YPR111W, strain DBF20, active compounds read low 0.978 | strain NNK1, active compounds read low 0.984 | strain TSCII, active compounds read low 0.963
